# Measured values taken from the supplement of paper PMC10037445.
# Where “and” joins values, the source holds several entries; their conditions need not be identical. Identical values can stand only once. Whole data set: some 2,900 compounds, median “IRF Lucia reporter activity, fold change vs agonist alone” near 0.9, cut for the highest 2% near 2.8. What follows is part of a selection rich in the highest values, with near analogues and random picks from the rest.
# What was measured:
# RAW-Dual [1] = test: IRF Lucia reporter activity, fold change vs agonist alone; cytotoxicity flag (confluency mask): not cytotoxic; higher = enhanced IRF activity
# Procedure, shortened: (§1)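 RAW-Dual macrophages were seeded in DMEM at 50,000 cells/well in 384-well plates, given 50 nL of library stock by pin tool, and given a PRR agonist 1 h later. Plates were held at 37 °C, 5% CO2 for 20 hours, after which supernatant was read for IRF by QuantiLuc luminescence and for NF-κB by QuantiBlue absorbance at 620 nm. Reporter activity is expressed as fold change over wells that received agonist alone. A well was called cytotoxic when IncuCyte confluency fell below 70% of agonist controls in both mask sets.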
# RAW-Dual [2] = test: IRF Lucia reporter activity, fold change vs agonist alone; higher = enhanced IRF activity; conditions: agonist: MPLA (TLR4) […]
# Procedure, shortened: as §1
# RAW-Dual [3] = test: IRF Lucia reporter activity, fold change vs agonist alone; cytotoxicity flag (confluency mask): cytotoxic (confluency <70% of control); higher = enhanced IRF activity
# Procedure, shortened: as §1
# [4] = agonist: 3'3'-cGAMP (STING) 10 ug/mL
# [5] = library stock concentration (final ~1000-fold dilution): 10 mM, cytotoxicity flag (confluency mask): not cytotoxic
# [6] = library stock concentration (final ~1000-fold dilution): 10 mM, cytotoxicity flag (confluency mask): cytotoxic (confluency <70% of control)
smiles,measurement,setting,value
NC(=O)C(CCC(F)(F)F)N(Cc1ccc(-c2ncon2)cc1F)S(=O)(=O)c1ccc(Cl)cc1 (stereo not drawn) (library stock concentration (final ~1000-fold dilution): 10 mM),IRF Lucia reporter activity,RAW-Dual [1]; [4],0.94
same,IRF Lucia reporter activity,RAW-Dual [1]; agonist: LPS (TLR4) 0.1 ug/mL,1.56
NC(=O)C(CCC(F)(F)F)N(Cc1ccc(-c2ncon2)cc1F)S(=O)(=O)c1ccc(Cl)cc1 (stereo not drawn),IRF Lucia reporter activity,RAW-Dual [2]; [5],1.3
CC1COCCN1c1cc(C2(S(C)(=N)=O)CC2)nc(-c2ccnc3[nH]ccc23)n1 (stereo not drawn) (library stock concentration (final ~1000-fold dilution): 10 mM),IRF Lucia reporter activity,RAW-Dual [1]; [4],0.193
same,IRF Lucia reporter activity,RAW-Dual [1]; agonist: LPS (TLR4) 0.1 ug/mL,1.39
COc1cc(C=CC(=O)OCC[N+](C)(C)C)cc(OC)c1O (library stock concentration (final ~1000-fold dilution): 10 mM),IRF Lucia reporter activity,RAW-Dual [1]; [4],0.894
same,IRF Lucia reporter activity,RAW-Dual [1]; agonist: LPS (TLR4) 0.1 ug/mL,1.04
O=c1cc(N2CCOCC2)oc2c(-c3cccc4c3sc3ccccc34)cccc12 (library stock concentration (final ~1000-fold dilution): 2 mM),IRF Lucia reporter activity,RAW-Dual [1]; [4],0.548
same,IRF Lucia reporter activity,RAW-Dual [1]; agonist: LPS (TLR4) 0.1 ug/mL,7.23
O=c1cc(N2CCOCC2)oc2c(-c3ccccc3)cccc12 (library stock concentration (final ~1000-fold dilution): 10 mM),IRF Lucia reporter activity,RAW-Dual [3]; [4],0.353
same,IRF Lucia reporter activity,RAW-Dual [3]; agonist: LPS (TLR4) 0.1 ug/mL,0.393
O=c1cc(N2CCOCC2)oc2c(-c3ccccc3)cccc12,IRF Lucia reporter activity,RAW-Dual [2]; [6],0.627
O=c1nc(N2CCOCC2)oc2c(-c3cccc4c3sc3ccccc34)cccc12 (library stock concentration (final ~1000-fold dilution): 10 mM),IRF Lucia reporter activity,RAW-Dual [1]; [4],0.298
same,IRF Lucia reporter activity,RAW-Dual [1]; agonist: LPS (TLR4) 0.1 ug/mL,1.03
O=c1cc(N2CCOCC2)oc2c(-c3cccc4c3sc3ccccc34)cccc12,IRF Lucia reporter activity,"RAW-Dual [2]; library stock concentration (final ~1000-fold dilution): 2 mM, cytotoxicity flag (confluency mask): not cytotoxic",2.7
COc1ccc(C2OCC3C(c4ccc(OC)c(OC)c4)OCC23)cc1OC (stereo not drawn) (library stock concentration (final ~1000-fold dilution): 10 mM),IRF Lucia reporter activity,RAW-Dual [1]; [4],1.35
same,IRF Lucia reporter activity,RAW-Dual [1]; agonist: LPS (TLR4) 0.1 ug/mL,0.899
O=C(C=Cc1ccc(O)cc1)c1ccc(O)cc1O (library stock concentration (final ~1000-fold dilution): 10 mM),IRF Lucia reporter activity,RAW-Dual [1]; [4],0.252
same,IRF Lucia reporter activity,RAW-Dual [1]; agonist: LPS (TLR4) 0.1 ug/mL,0.535
COC(=O)C1=C(C)NC(C)=C(C(=O)OC(C)(C)CN(C)CCC(c2ccccc2)c2ccccc2)C1c1cccc([N+](=O)[O-])c1.Cl (stereo not drawn),IRF Lucia reporter activity,RAW-Dual [2]; [5],2.1
COC(=O)C1=C(C)NC(C)=C(C(=O)OCCN(C)Cc2ccccc2)C1c1cccc([N+](=O)[O-])c1.Cl (stereo not drawn) (library stock concentration (final ~1000-fold dilution): 10 mM),IRF Lucia reporter activity,RAW-Dual [1]; [4],0.3
same,IRF Lucia reporter activity,RAW-Dual [1]; agonist: LPS (TLR4) 0.1 ug/mL,1.4
COC(=O)C1=C(C)NC(C)=C(C(=O)OCCN(C)Cc2ccccc2)C1c1cccc([N+](=O)[O-])c1.Cl (stereo not drawn),IRF Lucia reporter activity,RAW-Dual [2]; [5],1.12
COC(=O)C1=C(C)NC(C)=C(C(=O)OC(C)(C)CN(C)CCC(c2ccccc2)c2ccccc2)C1c1cccc([N+](=O)[O-])c1 (stereo not drawn),IRF Lucia reporter activity,RAW-Dual [2]; [5],2.39
COC(=O)C1=C(C)NC(C)=C(C(=O)OC(C)(C)CN(C)CCC(c2ccccc2)c2ccccc2)C1c1cccc([N+](=O)[O-])c1 (stereo not drawn) (library stock concentration (final ~1000-fold dilution): 10 mM),IRF Lucia reporter activity,RAW-Dual [1]; [4],0.134
same,IRF Lucia reporter activity,RAW-Dual [1]; agonist: LPS (TLR4) 0.1 ug/mL,1.96
COC(=O)C1=C(C)NC(C)=C(C(=O)OC(C)(C)CN(C)CCC(c2ccccc2)c2ccccc2)C1c1cccc([N+](=O)[O-])c1.Cl (stereo not drawn) (library stock concentration (final ~1000-fold dilution): 10 mM),IRF Lucia reporter activity,RAW-Dual [1]; [4],0.139
same,IRF Lucia reporter activity,RAW-Dual [1]; agonist: LPS (TLR4) 0.1 ug/mL,3.23
COC(=O)c1ccc(O)c(NC(=O)COc2ccc(C34CC5CC(CC(C5)C3)C4)cc2)c1 (library stock concentration (final ~1000-fold dilution): 10 mM),IRF Lucia reporter activity,RAW-Dual [1]; [4],0.925
same,IRF Lucia reporter activity,RAW-Dual [1]; agonist: LPS (TLR4) 0.1 ug/mL,1.14
CC(C)Cc1ccc([C@@H](C)C(=O)O)cc1 (library stock concentration (final ~1000-fold dilution): 10 mM),IRF Lucia reporter activity,RAW-Dual [1]; [4],0.953
same,IRF Lucia reporter activity,RAW-Dual [1]; agonist: LPS (TLR4) 0.1 ug/mL,1.08
CCC(C)C(=O)OC1CC(C)C=C2C=CC(C)C(CCC3CC(O)CC(=O)O3)C21 (stereo not drawn),IRF Lucia reporter activity,RAW-Dual [2]; [5],0.744
CCC(C)C(=O)OC1CC(C)C=C2C=CC(C)C(CCC3CC(O)CC(=O)O3)C21 (stereo not drawn) (library stock concentration (final ~1000-fold dilution): 10 mM),IRF Lucia reporter activity,RAW-Dual [1]; [4],0.497
same,IRF Lucia reporter activity,RAW-Dual [1]; agonist: LPS (TLR4) 0.1 ug/mL,0.764
Cc1cc(C)c(Nc2ccnc(Nc3ccc(C#N)cc3)n2)c(C)c1,IRF Lucia reporter activity,RAW-Dual [2]; [6],1.7
Cc1cc(/C=C/C#N)cc(C)c1Nc1ccnc(Nc2ccc(C#N)cc2)n1,IRF Lucia reporter activity,RAW-Dual [2]; [5],0.64
Cc1cc(C#N)cc(C)c1Oc1nc(Nc2ccc(C#N)cc2)nc(N)c1Br,IRF Lucia reporter activity,RAW-Dual [2]; [5],2.4
Cc1cc(C)c(Nc2ccnc(Nc3ccc(C#N)cc3)n2)c(C)c1 (library stock concentration (final ~1000-fold dilution): 10 mM),IRF Lucia reporter activity,RAW-Dual [3]; [4],0.691
same,IRF Lucia reporter activity,RAW-Dual [3]; agonist: LPS (TLR4) 0.1 ug/mL,0.81
Cc1cc(C#N)cc(C)c1Oc1nc(Nc2ccc(C#N)cc2)nc(N)c1Br (library stock concentration (final ~1000-fold dilution): 10 mM),IRF Lucia reporter activity,RAW-Dual [1]; [4],1.09
same,IRF Lucia reporter activity,RAW-Dual [1]; agonist: LPS (TLR4) 0.1 ug/mL,2.87
Cc1cc(/C=C/C#N)cc(C)c1Nc1ccnc(Nc2ccc(C#N)cc2)n1 (library stock concentration (final ~1000-fold dilution): 10 mM),IRF Lucia reporter activity,RAW-Dual [1]; [4],0.03
same,IRF Lucia reporter activity,RAW-Dual [1]; agonist: LPS (TLR4) 0.1 ug/mL,0.489
CC1CNc2c(cccc2S(=O)(=O)NC(CCCNC(=N)N)C(=O)N2CCC(C)CC2C(=O)O)C1 (stereo not drawn),IRF Lucia reporter activity,RAW-Dual [2]; [5],0.948
CC1CNc2c(cccc2S(=O)(=O)NC(CCCNC(=N)N)C(=O)N2CCC(C)CC2C(=O)O)C1 (stereo not drawn) (library stock concentration (final ~1000-fold dilution): 10 mM),IRF Lucia reporter activity,RAW-Dual [1]; [4],1.01
same,IRF Lucia reporter activity,RAW-Dual [1]; agonist: LPS (TLR4) 0.1 ug/mL,0.919
O=C(O)c1cc(I)ccc1NC(=O)C(Cc1ccccc1)NCc1ccccc1 (stereo not drawn),IRF Lucia reporter activity,RAW-Dual [2]; [5],1.05
O=C(O)c1cc(I)ccc1NC(=O)C(Cc1ccccc1)NCc1ccccc1 (stereo not drawn) (library stock concentration (final ~1000-fold dilution): 10 mM),IRF Lucia reporter activity,RAW-Dual [1]; [4],1.17
same,IRF Lucia reporter activity,RAW-Dual [1]; agonist: LPS (TLR4) 0.1 ug/mL,1.41
Nc1nc2[nH]cc(CCc3ccc(C(=O)NC(CCC(=O)O)C(=O)O)cc3)c2c(=O)[nH]1 (stereo not drawn) (library stock concentration (final ~1000-fold dilution): 10 mM water),IRF Lucia reporter activity,RAW-Dual [1]; [4],1.15 and 0.82
same,IRF Lucia reporter activity,RAW-Dual [1]; agonist: LPS (TLR4) 0.1 ug/mL,0.998 and 0.771
Nc1nc2[nH]cc(CCc3ccc(C(=O)NC(CCC(=O)O)C(=O)O)cc3)c2c(=O)[nH]1 (stereo not drawn),IRF Lucia reporter activity,"RAW-Dual [2]; library stock concentration (final ~1000-fold dilution): 10 mM water, cytotoxicity flag (confluency mask): not cytotoxic",1.12
